Test results published in PubChem BioAssay (NCATS).
Records with an inconclusive call do not appear. Values without a mark were called inactive. The call rests on the fitted dose curve; in most records, active means well fitted inhibition curve with a large enough effect; inconclusive means small, poorly fitted or top-dose-only effect; inactive means flat fitted curve, though single readings scatter.

Target: Calcium and integrin-binding protein 1 (Homo sapiens) (UniProt Q99828)
Assay: Primary qHTS for Identification of Calcium Integrin Binding Protein 1 (CIB1) Competitor (AID 1508620);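 further: GST tagged CIB1 binding a fluorescein labelled alphaIIb integrin peptide tracer; top concentration of the series differs between compounds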
Conditions: CIB1-GST / FITC-alphaIIb peptide fluorescence polarization; series mostly up to 114 µM; activity change, negative = inhibition: at the top concentration
From the text: Assay Provider: Ulhas P. Naik, PhD Sidney Kimmel Medical College Thomas Jefferson University, Philadelphia, PA Primary function of platelets is to maintain hemostasis. At the site of vascular injury, platelets adhere to adhesive proteins such as collagen and von Willebrand factor. Adherent platelets are activated and generate soluble platelet agonists such as thrombin, ADP and thromboxane A2. Following exposure of circulating platelets to these agonists, results in platelet shape change, granule secretion and activation of platelet integrin alphaIIb-beta3. Ligand binding to activated integrin alphaIIb-beta3 triggers outside-in signaling, leading to platelet aggregation, stabilization of platelet plug, and clot retraction. Upon atherosclerotic plaque rupture also causes platelet plug formation, which underlies a number of cardiovascular diseases such as myocardial infraction and stroke. A number of anti-platelet drugs such as aspirin, clopidogrel, prasugrel, vorapaxar, and eptifibatide are currently available to prevent the thrombotic complications. However, these anti-platelet agents have several limitations including inherent variability in individual responses, developing resistance, and serious bleeding side effects. For these reasons they are not suitable for long-term protection. Based on the experiences with current anti-platelet drugs, it appears that the most useful therapeutic approach is to intersect the secondary responses such as integrin outside-in signaling or recruitment of platelets by TxA2 and secreted ADP. Compounds, which can largely preserve the primary hemostatic function of platelets but inhibit secondary response will be most desired therapeutic agents for treatment of cardiovascular disease. CIB1 is a calcium integrin binding protein, which specifically interact with the alphaIIb subunit of integrin alphaIIb-beta3. Binding of CIB1 to alphaIIb regulates the outside-in signaling in platelets, which is needed for thrombus stabilization and thrombus growth. […] Therefore, we propose that discovery of a small molecule that can prevent the association of CIB1 and alphaIIb-beta3 will be a potential anti-platelet agent that can block the thrombus formation without undue effect on hemostasis. Reference: [1] Naik MU, Nigam A, Manrai P, et al. CIB1 deficiency results in impaired thrombosis: the potential role of CIB1 in outside-in signaling through integrin alpha IIb beta 3. J Thromb Haemost.
PROTOCOL TABLES SEQUENCE No. (1, 2, 3, etc.); […] (e.g., Cells, Incubation, Reagent, etc.); VALUE and DESCRIPTION. 1; Reagent; 3 uL; Protein or buffer (4/3x) 2; Compound; 46 nL; Control inhibitor / compound library 3; Time; 15 min; Room temperature incubation 4; Reagent; 1 uL; Fluorescent labeled peptide (4x) 5; Time; 1000 rpm; Centrifuge 6; Time; 15 min; Room temperature incubation 7; Detection; Ex 480/ Em 540; ViewLux Fluorescence Read NOTES (numbers refer to sequence above) 1; Protein Mixture: C1B1-GST (final concentrations of 1 uM). […] 3; Room temperature incubation. 4; Fluorescent Labeled Peptide: FITC-aIIb (final concentration of 100 nM). Sequence of alphaIIb peptide: Acetyl-[…]-FITC (purity is 95.83%). 5; Centrifuge 1000 rpm (164 g) for 15 seconds. 6; Room temperature incubation. 7; ViewLux Fluorescent Polization Read: excitation = 480(20) / emission = 540(25) S and P; FITC Dichroic mirror.
On the % scale 0 is the no-effect control and ±100 the full control effect.

Sequence of Calcium and integrin-binding protein 1 (Homo sapiens) (Q99828 whole entry, looked up): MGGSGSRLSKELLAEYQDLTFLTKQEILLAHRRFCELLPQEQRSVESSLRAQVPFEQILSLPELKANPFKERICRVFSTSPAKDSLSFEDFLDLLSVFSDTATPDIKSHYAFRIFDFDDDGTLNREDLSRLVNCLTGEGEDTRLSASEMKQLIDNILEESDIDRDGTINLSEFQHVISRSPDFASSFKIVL

| SMILES | activity change, negative = inhibition |
| --- | --- |
| O=C(O)CCC(=O)OC[C@@H](NC(=O)C(Cl)Cl)[C@H](O)c1ccc([N+](=O)[O-])cc1 | 7.86% |
| CN(C)CCCOC1(Cc2ccccc2)CCCCCC1 | 1.38% |
| O=C(CCCl)NCc1ccccc1 | 7.28% |
| C=CCOc1cc(Cl)ccc1C(=O)NCCN(CC)CC | 2.56% |
| CCOC(=O)[C@H](CCc1ccccc1)N[C@@H](C)C(=O)N(CC(=O)O)C1Cc2ccccc2C1 | -12% |
| CN1CC(=O)N2[C@H](c3ccc4c(c3)OCO4)c3[nH]c4ccccc4c3C[C@@H]2C1=O | -0.667% |
| COc1ccc2c(c1)c(CC(=O)OC/C=C(\C)CC/C=C(\C)CCC=C(C)C)c(C)n2C(=O)c1ccc(Cl)cc1 | -1.42% |
| CC(C)(C)c1ccc(C(=O)CCCCl)cc1 | 0.244% |
| O=C(Oc1ccccc1)c1ccccc1O | -1.33% |
| CC(C)(C)C(=O)OCOC(=O)C1N2C(=O)CC2S(=O)(=O)C1(C)C (stereo not given) | 0.126% |
| CCOc1ncc(F)c(=O)[nH]1 | 3.96% |
| CN(C)C(=O)CNC(=O)Cc1ccccc1 | 0.847% |
| O=C(OCC(COC(=O)c1cccnc1)(COC(=O)c1cccnc1)COC(=O)c1cccnc1)c1cccnc1 | 1.9% |
| Cc1ccc2c(Cl)cc(Cl)c(O)c2n1 | -2.78% |
| CCOC(=O)C(=O)CCc1ccccc1 | -8.62% |
| CNC(=O)c1cnn(-c2nc(N)c3ncn([C@@H]4O[C@H](CO)[C@@H](O)[C@H]4O)c3n2)c1 | 4.22% |
| Cn1c(=O)c2c(ncn2CC(=O)O)n(C)c1=O | 4.56% |
| CN(C)CCN(Cc1ccsc1)c1ccccn1 | -5.33% |
| O=C1CC2(CCCC2)CC(=O)N1 | -3.88% |
| CC(C(=O)O)c1ccc(/C=C2\CCCCC2=O)cc1 (stereo not given) | -1.04% |

| SMILES | activity change, negative = inhibition |
| --- | --- |
| CCCCCCCCCCCCCCCCCCNC(=O)OC1CCN(C(=O)OC[C@H](COC(=O)N(Cc2cccc[n+]2CC)C(=O)c2ccccc2OC)OC)CC1 | -2.21% |
| CC(C)=CCC/C(C)=C/CC/C(C)=C/CCC(=O)OC/C=C(\C)CCC=C(C)C | 5.8% |
| Cc1cc(CCCOc2c(C)cc(-c3noc(C(F)(F)F)n3)cc2C)on1 | -2.11% |
| CCOC(=O)OCC/C(SC(=O)OCC)=C(\C)N(C=O)Cc1cnc(C)nc1N | 8.14% |
| CCCC(=O)OCOC(=O)C1=C(C)NC(C)=C(C(=O)OC)C1c1cccc(Cl)c1Cl (stereo not given) | -0.779% |
| Cc1[nH]cnc1-c1ccc(Cl)cc1 | 1.64% |
| Cc1ncc(CO)c(CO)c1O | -7.86% |
| Oc1ccccc1-c1nnco1 | -2.75% |
| O=[N+]([O-])c1cncn1CCN1CCOCC1 | -0.878% |
| CC(=O)c1cc2ccccc2s1 | -1.64% |
| CC(=O)Oc1ccc(C2(c3ccc(OC(C)=O)cc3)Oc3ccccc3NC2=O)cc1 | -2.97% |
| CC(C)(C)CC(=O)OCC(=O)[C@@]1(O)CC[C@H]2[C@@H]3CCC4=CC(=O)C=C[C@]4(C)[C@H]3[C@@H](O)C[C@@]21C | 6.09% |
| CN1CCN(N)CC1 | -0.0233% |
| C/C(=C1\CCOC(=O)S1)N(C=O)Cc1cnc(C)nc1N | -6.32% |
| CCOc1ccccc1OCC1CNCCO1 (stereo not given) | 1.4% |
| O=C1OC2(c3ccccc31)c1cc(I)c(O)c(I)c1Oc1c2cc(I)c(O)c1I | 7.59% |
| CCCC(=O)O[C@]1(C(=O)COC(=O)CC)CC[C@H]2[C@@H]3CCC4=CC(=O)CC[C@]4(C)[C@H]3[C@@H](O)C[C@@]21C | -0.475% [at 57.7 µM] |
| O=C(NN1CCCC1)NS(=O)(=O)c1ccc(Cl)cc1 | 2.84% |
| CCN(CC)CC(=O)OCC(=O)[C@@]1(O)CC[C@H]2[C@@H]3CCC4=CC(=O)CC[C@]4(C)[C@H]3[C@@H](O)C[C@@]21C | 0.832% |
| CO[C@@H]1[C@@H](OC)[C@H](C)[C@@](O)(CC(=O)O)O[C@H]1[C@H](C)[C@H]1O[C@@]2(CC[C@@](C)([C@H]3CC[C@@](C)([C@@H]4O[C@@H]([C@H]5O[C@](C)(O)[C@H](C)C[C@@H]5C)C[C@@H]4OC4C[C@H](OC)[C@@H](OC)[C@H](C)O4)O3)O2)C[C@H](O)[C@H]1C (stereo not given in full) | 1.23% |
